E coli Lon inh = inhibitors of E. coli Lon protease; purified E. coli Lon protease, fluorescence polarization; inhibition, % at 7.94 µM; P0A9M0; 360,000 compounds, 0.42% hits; AID 602123; in the data active = inhibition above about 13%, passing the limit was not always enough
Target sequence (P0A9M0 whole entry, looked up): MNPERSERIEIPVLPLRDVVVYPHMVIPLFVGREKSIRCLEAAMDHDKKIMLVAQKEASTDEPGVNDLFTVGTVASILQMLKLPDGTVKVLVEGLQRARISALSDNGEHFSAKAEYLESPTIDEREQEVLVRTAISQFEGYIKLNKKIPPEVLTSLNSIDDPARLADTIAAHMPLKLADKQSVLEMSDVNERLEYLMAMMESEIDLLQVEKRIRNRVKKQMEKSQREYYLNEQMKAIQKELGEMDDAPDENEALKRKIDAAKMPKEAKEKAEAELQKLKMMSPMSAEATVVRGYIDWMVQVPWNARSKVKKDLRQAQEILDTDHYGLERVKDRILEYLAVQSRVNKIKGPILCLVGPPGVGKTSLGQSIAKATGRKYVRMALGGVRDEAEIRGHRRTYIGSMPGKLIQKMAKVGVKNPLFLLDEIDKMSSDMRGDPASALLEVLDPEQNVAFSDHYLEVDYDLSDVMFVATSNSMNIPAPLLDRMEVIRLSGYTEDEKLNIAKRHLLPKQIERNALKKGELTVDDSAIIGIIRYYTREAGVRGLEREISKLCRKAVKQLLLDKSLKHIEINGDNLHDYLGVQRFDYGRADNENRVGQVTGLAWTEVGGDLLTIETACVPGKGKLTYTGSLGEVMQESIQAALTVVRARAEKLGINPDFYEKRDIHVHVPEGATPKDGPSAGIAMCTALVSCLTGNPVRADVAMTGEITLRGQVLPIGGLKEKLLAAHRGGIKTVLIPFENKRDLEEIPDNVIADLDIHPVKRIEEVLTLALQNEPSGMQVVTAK
MEX-5 binding = C. elegans MEX-5 TCR-2 RNA binding activity; activity score (negative = inhibition of binding), % at 10 µM; Q9XUB2; MEX-5/FITC-TCR2 RNA binding, fluorescence polarization; hits give low values; 300,000 compounds, 0.38% hits;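 active = inhibition past about -25% in most replicates, and total fluorescence under double the plate's negative control median, limit read from the data; inconclusive = replicates evenly split on the limit, or fluorescence at least double controls; inactive = too little inhibition in most replicates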
Bcl-xL primary = blocks human Bcl-xL binding to Bim BH3 peptide | inhibition, % at 10.9 µM | 320,000 compounds, 0.7% hits | GST-Bcl-xL / FITC-Bim BH3 peptide fluorescence polarization | Q07817 | AID 2129;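 active = inhibition above the mean of all tested compounds plus 3 SD, cutoff set per campaign, cut at about 30% in these data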;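 note: inhibitors lower millipolarization by displacing the labeled peptide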
GLD-1 RNA inh = GLD-1-TGE RNA interaction inhibition (C. elegans); Q17339; purified GLD-1 + fluorescein TGE RNA, fluorescence polarization; inhibition, % at 5.96 µM; 320,000 compounds, 0.44% hits;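 active = percent inhibition above a per-plate cutoff, the plate mean of test compounds plus 3 SD, cut at about 30% in these data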
EBV gp42 block = blocks Epstein-Barr virus glycoprotein 42 binding; inhibition, % (tested at 21.74 µM); 220,000 compounds, 0.42% hits; Fluorescence polarization binding assay, mP read-out; Q1HVG2; AID 1085; in the data active = inhibition above about 50%
E coli Lon conf = E. coli Lon inhibition confirmation; inhibition, % at 7.94 µM; shares compounds with E coli Lon inh; purified E. coli Lon, fluorescence polarization; 1,400 compounds, 31% hits; in the data active = inhibition above about 16%
Of the large screens only hits and unclear results are named; the others gave an inactive call (follow-up assays come after a bar, where shown). Hits are enriched below; roughly 1.3% of the tested compounds scored in any of these assays.

N#Cc1ccccc1NC(=O)COC(=O)c1ccc(F)cc1F	E coli Lon inh 17 (no result: EBV gp42 block) | E coli Lon conf inactive
CC(=O)c1ccc2noc(-c3ccc(F)cc3)c2c1	E coli Lon inh 16.4, Bcl-xL primary 97.8, GLD-1 RNA inh 109.6, EBV gp42 block 95.0 | E coli Lon conf 58.1
COc1cccc(C2C3CN(C)CC=C3C(C#N)=C(N)C2(C#N)C#N)c1OC (configuration not stated)	E coli Lon inh 53, MEX-5 binding -67, Bcl-xL primary 116, GLD-1 RNA inh 78, EBV gp42 block 78 | E coli Lon conf 16
COC(=O)c1ccc(CNC(=O)c2ccc3c(c2)S(=O)(=O)N=C2CCCCCN23)cc1	none (no result: MEX-5 binding, EBV gp42 block)
COc1ccc(C2Nc3ccccc3NC3=C2C(=O)CC(C)(C)C3)cc1 (configuration not stated)	E coli Lon inh 64 (no result: EBV gp42 block) | E coli Lon conf inactive
Cc1cccc(OCC(=O)NCC(=O)N/N=C/c2c(C)[nH]c3ccccc23)c1	none
O=C(CSc1nnc2c(n1)[nH]c1ccccc12)Nc1ccc(S(=O)(=O)Nc2ncccn2)cc1	E coli Lon inh 18 (no result: Bcl-xL primary, GLD-1 RNA inh) | E coli Lon conf 28
Cc1ccc(NC(=O)COC(=O)CCc2c[nH]c(=O)[nH]2)cc1	E coli Lon inh 31.0 | E coli Lon conf 52.2
Nc1nnc2cc(Br)ccc2n1	E coli Lon inh 66 (no result: MEX-5 binding, Bcl-xL primary, GLD-1 RNA inh, EBV gp42 block) | E coli Lon conf 33
Cc1nc(Cl)c2c(n1)NC1=C(O2)C(=O)CCC1	E coli Lon inh 84, MEX-5 binding inconclusive, Bcl-xL primary 165, GLD-1 RNA inh 168, EBV gp42 block 136 | E coli Lon conf 144
COc1ccc(NC(=O)COC(=O)c2cc(C)oc2C)cc1OC	none (no result: MEX-5 binding, EBV gp42 block)
N#Cc1c2c(c(=S)n(-c3ccccc3)c1N)CCCC2	E coli Lon inh 34.2, Bcl-xL primary 34.7 | E coli Lon conf 22.8
COc1ccc(S(=O)(=O)N2CN(Cc3ccco3)c3nc4ccccc4nc32)cc1	E coli Lon inh 28.0 | E coli Lon conf inactive
CCOC(=O)c1c(=O)n(O)c2ccc(OC)cc2[n+]1[O-]	E coli Lon inh 82.8, Bcl-xL primary 158.8, GLD-1 RNA inh 175.8, EBV gp42 block 69.3 | E coli Lon conf 28.8
O=C(CN1C(=O)NC2(CCCCC2)C1=O)Nc1ccc2[nH]c(=O)[nH]c2c1	E coli Lon inh 40.1 (no result: MEX-5 binding, EBV gp42 block) | E coli Lon conf inactive
CC1(C)CC(=O)C2=C(C1)OC(N)=C(C#N)C2c1cc2c(cc1[N+](=O)[O-])OCO2 (configuration not stated)	E coli Lon inh 104, MEX-5 binding -56, Bcl-xL primary 186, GLD-1 RNA inh 141, EBV gp42 block 94 | E coli Lon conf 80
O=C(CCCOC(=O)c1ccc(O)cc1O)c1ccc(Br)cc1	E coli Lon inh 20 (no result: MEX-5 binding, Bcl-xL primary, GLD-1 RNA inh, EBV gp42 block) | E coli Lon conf inactive
C=CCc1cccc2cc(C(=O)Nc3ccc(F)cc3)c(=O)oc12	none
O=C(N/N=C/c1cnc(N2CCCCC2)s1)c1ccc(Cl)cc1	none
Cc1ccc(NC(=O)CSc2nnc(C)n2-c2ccccc2)cc1	none
CC(C)(C)C1CCC(=NNC(=O)c2ccco2)CC1 (configuration not stated)	none (no result: EBV gp42 block)
Cn1c(=O)n(C)c2cc3[nH]cnc3cc21	none (no result: EBV gp42 block)
CCCOc1cc(N)ccc1C(=O)OCCN(CC)CC	none (no result: MEX-5 binding, EBV gp42 block)
COc1ccc(/C=N/NC2=NS(=O)(=O)c3ccccc32)cc1OC	none (no result: EBV gp42 block)
CCCCCN1CC(=O)N2Cc3[nH]c4ccccc4c3C[C@H]2C1=O	none (no result: EBV gp42 block)
CCOC(=O)C1=C(N)Oc2cc(O)ccc2C1c1ccc(F)cc1F (configuration not stated)	E coli Lon inh 33.5 (no result: EBV gp42 block) | E coli Lon conf inactive
Cc1ccc(NC2=Nc3ccccc3CC2)cc1	none
Cc1ccc(S(=O)(=O)NC(C(=O)Oc2ccc3ccc(=O)oc3c2)c2ccccc2)cc1 (configuration not stated)	none
Cc1cc(C(N)=O)c2ccccc2n1	none
Cc1ccc(CN2CCNC(=O)C2CC(=O)N(C)CCc2ccccc2)cc1 (configuration not stated)	E coli Lon inh 23 | E coli Lon conf inactive
Clc1ccccc1N=Nc1ccccn1	E coli Lon inh active (no result: MEX-5 binding, Bcl-xL primary, GLD-1 RNA inh, EBV gp42 block) | E coli Lon conf inactive
COc1cc2c(cc1OC)CN(c1ccc3ccccc3n1)CC2	none (no result: EBV gp42 block)
COc1ccc(C2C=C(c3ccc(Br)cc3)Nc3nc(N4C(=O)CCC4=O)nn32)cc1 (configuration not stated)	E coli Lon inh 25.1, MEX-5 binding -28.3, Bcl-xL primary 123.0, GLD-1 RNA inh 101.6, EBV gp42 block 68.2 | E coli Lon conf inactive
CCn1c2ccccc2c2cc(NS(=O)(=O)c3ccccc3C)ccc21	E coli Lon inh 14 | E coli Lon conf inactive
O=C1CC2(CCCCC2)CC(=O)N1CCc1ccccc1	none (no result: MEX-5 binding, Bcl-xL primary, GLD-1 RNA inh, EBV gp42 block)
FC(F)(F)c1nc2nc(Cl)c(Cl)nc2n1CCCN1CCOCC1	E coli Lon inh 31 (no result: MEX-5 binding, Bcl-xL primary, GLD-1 RNA inh, EBV gp42 block) | E coli Lon conf inactive
O=C1C(=Cc2cccn2-c2ccccc2)C(=O)c2ccccc21	E coli Lon inh 61.5, MEX-5 binding inconclusive, Bcl-xL primary 40.8, GLD-1 RNA inh 105.0 | E coli Lon conf 38.8
CCOc1ccc(C(=O)Nc2ccc(S(=O)(=O)N3C[C@@H]4C[C@@H](C3)c3cccc(=O)n3C4)cc2)cc1	none (no result: MEX-5 binding, EBV gp42 block)
Oc1oc(-c2ccccc2)nc1C=Nc1ccccc1	none
CCOC(=O)C1=C(CSc2nc3c(cc2C#N)CN(C)CC3)OC(N)=C(C#N)C1c1ccncc1 (configuration not stated)	E coli Lon inh 35, MEX-5 binding -51, Bcl-xL primary 114, GLD-1 RNA inh 61 | E coli Lon conf inactive
Cc1c(Cl)c([N+](=O)[O-])nn1CCCC(=O)NC1CCCCC1	none
COc1cc(CNc2nnnn2C)cc(OC)c1OC	none (no result: EBV gp42 block)
O=Nc1ccc(NOC(=O)c2ccccc2)cc1	none
O=C(c1ccc(Br)o1)N1CCN(C23CC4CC(CC(C4)C2)C3)CC1	E coli Lon inh 29 (no result: EBV gp42 block) | E coli Lon conf inactive
O=C(Cc1ccc(-c2ccccc2)cc1)Nc1ccccc1	none (no result: EBV gp42 block)
C=CCn1c(SCC(=O)Nc2sc3c(c2C#N)CCC(C)C3)nc2cc(C(=O)O)ccc2c1=O (configuration not stated)	E coli Lon inh 47.9 (no result: MEX-5 binding, Bcl-xL primary, EBV gp42 block) | E coli Lon conf inactive
Cc1c(C(=O)N2CCN(S(=O)(=O)c3ccccc3)CC2)oc2ccc(Br)cc12	E coli Lon inh 34.8 (no result: MEX-5 binding, Bcl-xL primary, EBV gp42 block) | E coli Lon conf inactive

Source: PubChem (several laboratories)
